This is an account of results in PubChem BioAssay.

The test system of assay [1] is Plasmodium falciparum Sir2 (PF13_0152, Sir2A). The assay is described as follows: pfSir2 binders on small-molecule microarrays, primary screen, biochemical, small-molecule microarray, 635 nm fluorescence (AID 1098).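 Also: score merges spot fluorescence intensity with its signal-to-noise ratio.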 To be noted: small-molecule microarray binding, fluorescence 635 nm; higher = more signal.
A short description of assay [2]: small-molecule microarray binders of probe aDKK1, primary screen, biochemical, biotinylated probe, 635/667 nm fluorescence (AID 1099).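 Also: score merges 667nm spot fluorescence with signal to noise across triplicate slides.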 To be noted: higher = more signal.
Assay [3] can be described thus: small-molecule microarray binders of probe aCHRDL2, primary screen, biochemical, biotinylated probe, 635/667 nm fluorescence (AID 1100). To be noted: higher = more signal.
Assay [4] is described as follows: splicing luciferase reporter signal modulators, primary screen, spliceosome inhibition project, cell-based, HEK293, splice +/- reporter (AID 1101).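 Also: HEK293 cells carrying a splicing-competent luciferase reporter gene; test concentration not given here.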 To be noted: luminescence, 24 h, higher = more signal, called active from +8 up or from −8 down.
In assay [5] the target is Fibroblast growth factor 10 (Homo sapiens) (UniProt O15520). The assay is described as follows: FGF10 binders on small-molecule microarrays, primary screen, biochemical, small-molecule microarray, 635 nm fluorescence (AID 1102). To be noted: FGF10 binding, fluorescence 635 nm, higher = more signal.
Chain of Fibroblast growth factor 10 (Homo sapiens) (O15520 whole entry, looked up): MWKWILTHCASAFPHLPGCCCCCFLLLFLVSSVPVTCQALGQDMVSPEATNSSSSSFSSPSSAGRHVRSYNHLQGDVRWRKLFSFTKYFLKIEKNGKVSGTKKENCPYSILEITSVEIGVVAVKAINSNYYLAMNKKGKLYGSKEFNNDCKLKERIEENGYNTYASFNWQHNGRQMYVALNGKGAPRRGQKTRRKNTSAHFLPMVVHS
For assay [6], the system named is glycogen synthase kinase-3 (GSK3A per assay name; protocol says GSK3B). Nature of the assay: GSK3 binders on small-molecule microarrays, primary screen, biochemical, small-molecule microarray, 635 nm fluorescence, GSK3A (AID 1103). Also: the record names both GSK3A and GSK3B. As to conditions: small-molecule microarray binding, fluorescence 635 nm; higher = more signal.
For assay [7], the target named is Epidermal growth factor receptor (Homo sapiens) (UniProt P00533). Nature of the assay: EGFR binders on small-molecule microarrays, primary screen, biochemical, small-molecule microarray, 635 nm fluorescence (AID 1104).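 Also: score merges 667 nm emission intensity with spot signal to noise over triplicate slides.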 As to conditions: EGFR binding, higher = more signal.
Chain of Epidermal growth factor receptor (Homo sapiens) (P00533 whole entry, looked up): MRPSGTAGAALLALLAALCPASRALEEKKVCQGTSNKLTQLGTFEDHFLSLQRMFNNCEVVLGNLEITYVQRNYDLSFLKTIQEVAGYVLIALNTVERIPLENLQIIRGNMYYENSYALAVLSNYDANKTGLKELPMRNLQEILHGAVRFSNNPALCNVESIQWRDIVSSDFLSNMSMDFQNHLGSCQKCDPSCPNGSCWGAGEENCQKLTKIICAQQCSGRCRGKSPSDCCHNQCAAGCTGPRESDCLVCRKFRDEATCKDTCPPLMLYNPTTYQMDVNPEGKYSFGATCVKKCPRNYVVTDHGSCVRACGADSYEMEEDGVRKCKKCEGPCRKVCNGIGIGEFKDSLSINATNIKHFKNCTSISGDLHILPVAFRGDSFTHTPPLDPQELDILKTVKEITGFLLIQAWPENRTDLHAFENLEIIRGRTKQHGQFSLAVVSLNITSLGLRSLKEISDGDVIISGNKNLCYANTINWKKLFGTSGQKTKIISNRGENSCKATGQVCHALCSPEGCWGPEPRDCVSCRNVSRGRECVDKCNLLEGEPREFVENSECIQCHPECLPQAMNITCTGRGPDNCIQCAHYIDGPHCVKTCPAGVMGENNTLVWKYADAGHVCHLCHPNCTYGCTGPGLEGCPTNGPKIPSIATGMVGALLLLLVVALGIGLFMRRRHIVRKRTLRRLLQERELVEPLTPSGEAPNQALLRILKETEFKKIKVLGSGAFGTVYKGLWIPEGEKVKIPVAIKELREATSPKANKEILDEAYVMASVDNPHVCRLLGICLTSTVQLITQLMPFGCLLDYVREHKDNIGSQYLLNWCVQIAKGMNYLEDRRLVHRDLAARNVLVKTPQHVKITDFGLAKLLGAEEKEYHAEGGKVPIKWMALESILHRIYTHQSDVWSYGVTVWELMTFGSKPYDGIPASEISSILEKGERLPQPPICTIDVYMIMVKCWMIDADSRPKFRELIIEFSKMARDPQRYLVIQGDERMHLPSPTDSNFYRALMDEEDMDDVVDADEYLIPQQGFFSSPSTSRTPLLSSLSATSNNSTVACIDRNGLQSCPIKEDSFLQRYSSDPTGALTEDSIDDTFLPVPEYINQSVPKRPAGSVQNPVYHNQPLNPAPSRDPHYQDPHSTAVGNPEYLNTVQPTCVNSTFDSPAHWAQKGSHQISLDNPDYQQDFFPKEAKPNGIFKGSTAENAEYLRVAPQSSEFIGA
Assay [8] addresses Follistatin-related protein 3 (Homo sapiens) (UniProt O95633). Nature of the assay: FSTL3 binders on small-molecule microarrays, primary screen, biochemical, small-molecule microarray, 635 nm fluorescence (AID 1105).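 Also: score merges emission near 667 nm and signal to noise per printed spot across three slides.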 As to conditions: FSTL3 binding, higher = more signal.
The target of assay [9] is Dickkopf-related protein 1 (Homo sapiens) (UniProt O94907). Nature of the assay: DKK1 binders on small-molecule microarrays, primary screen, biochemical, small-molecule microarray, 635 nm fluorescence scan (AID 1106).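 Also: score merges emission near 667 nm with signal to noise over three replicate slides.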 As to conditions: DKK1 binding, higher = more signal.
Chain of Dickkopf-related protein 1 (Homo sapiens) (O94907 whole entry, looked up): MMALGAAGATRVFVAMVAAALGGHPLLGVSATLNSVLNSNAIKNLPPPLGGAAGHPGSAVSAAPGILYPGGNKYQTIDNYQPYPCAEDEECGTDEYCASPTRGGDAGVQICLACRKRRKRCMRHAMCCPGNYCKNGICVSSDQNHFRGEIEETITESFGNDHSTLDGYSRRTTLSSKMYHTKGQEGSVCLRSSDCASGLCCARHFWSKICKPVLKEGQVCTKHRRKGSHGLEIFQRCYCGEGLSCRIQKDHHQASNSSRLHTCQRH
For assay [10], the system named is Inhibin beta A chain (activin A). The assay is described as follows: INHBA (activin A) binders on microarrays, primary screen, biochemical, small-molecule microarray, 635 nm fluorescence scan (AID 1107).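 Also: mouse activin A protein probed at 4.33 µg/mL on printed slides; score merges bound-protein fluorescence near 667 nm with spot signal-to-noise.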 As to conditions: small-molecule microarray binding, higher = more signal.
Assay [11] concerns Human papillomavirus type 1a protein E7 (residues 44-93). The assay is described as follows: HPV1a E7 fragment binders on microarrays, primary screen, biochemical, small-molecule microarray, residues 44-93, 635 nm fluorescence (AID 1108).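 Also: E7 fragment applied at 1 µg/mL in TBST for 1 h at 4 C; score combines spot fluorescence with its signal to noise ratio.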 To be noted: small-molecule microarray binding, fluorescence 635 nm; higher = more signal.
Assay [12] in a line: modulators of HCV replicon luciferase signal, primary screen, HCV replication inhibitor project, Huh7 cells, luciferase reporter (AID 1109).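 Also: huh7 hepatoma cells harbouring a luciferase neomycin HCV replicon reporter; luciferase luminescence as measure of HCV replicon replication; test concentration not given here.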 To be noted: 48 h, higher = more signal. In general terms: A replicon is a self-replicating genome or part of one, used to study replication in cells.
The target of assay [13] is Left-right determination factor 2 (Homo sapiens) (UniProt O00292). The assay is described as follows: LEFTY2 binders on small-molecule microarrays, primary screen, biochemical, small-molecule microarray, 635 nm fluorescence scan (AID 1110). As to conditions: LEFTY2 binding, higher = more signal.
Chain of Left-right determination factor 2 (Homo sapiens) (O00292 whole entry, looked up): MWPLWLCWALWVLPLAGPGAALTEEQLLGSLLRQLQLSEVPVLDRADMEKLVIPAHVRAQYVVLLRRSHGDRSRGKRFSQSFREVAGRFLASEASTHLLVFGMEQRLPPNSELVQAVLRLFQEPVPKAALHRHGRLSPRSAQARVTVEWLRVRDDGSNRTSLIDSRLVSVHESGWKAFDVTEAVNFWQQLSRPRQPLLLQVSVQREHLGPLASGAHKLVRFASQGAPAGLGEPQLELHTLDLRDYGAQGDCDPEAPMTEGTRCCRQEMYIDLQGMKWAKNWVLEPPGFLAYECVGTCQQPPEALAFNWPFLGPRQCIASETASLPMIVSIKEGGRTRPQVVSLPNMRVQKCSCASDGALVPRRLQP
Assay [14] addresses Calmodulin-1 (Homo sapiens) (UniProt P0DP23). Nature of the assay: CALM1 binders on microarrays, EGTA buffer, profiling panel, biochemical, small-molecule microarray, Cy5-labelled CALM1 (AID 1111).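 Also: labelled calmodulin applied in Tris saline Tween buffer holding calcium plus EGTA and DTT.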 To be noted: Cy5-CALM1 binding fluorescence, higher = more signal.
For assay [15] the target is unchanged. The assay is described as follows: calcium-bound CALM1 binders on microarrays, profiling panel, artefact control for SMM control-protein annotation, biochemical, small-molecule microarray, Cy5-labelled CALM1, plus calcium (AID 1112).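 Also: score merges spot fluorescence with signal to noise from triplicate slides.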 As to conditions: Cy5-CALM1 binding fluorescence, higher = more signal.
The nature of assay [16]: small-molecule microarray binders of probe aWnt5a, primary screen, biochemical, biotinylated probe, 635/667 nm fluorescence (AID 1113).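 Also: score merges 667 nm fluorescence intensity with signal-to-noise per printed feature.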 As to conditions: higher = more signal.
Assay [17] can be described thus: small-molecule microarray binders of probe aShh, primary screen, biochemical, biotinylated probe, 635/667 nm fluorescence (AID 1114).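 Also: probe is biotin-labelled aShh protein from a stem cell growth factor screen; measures binding of labelled protein to compounds printed on the slide; score merges feature fluorescence at 667 nm with signal-to-noise.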 To be noted: higher = more signal.
Assay [18] in a line: small-molecule microarray binders of probe aNog, primary screen, biochemical, biotinylated probe, 635/667 nm fluorescence (AID 1115).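 Also: probe is biotinylated aNog protein used at 0.15 µg/mL for 1 h at 4 C; z-score combines 667 nm fluorescence of each spot with its signal to noise.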 To be noted: higher = more signal.
Assay [19] addresses Torsin-1A-interacting protein 1 (Homo sapiens) (UniProt Q5JTV8). Nature of the assay: LAP1 binders from COS7 cell lysate, primary screen, small-molecule microarray, 635/667 nm fluorescence (AID 1116). To be noted: COS7-hLAP1 lysate binding, 635 nm fluorescence, higher = more signal.
For assay [20], the target named is Alpha-bungarotoxin (Bungarus multicinctus) (UniProt P60615). The assay is described as follows: alpha-bungarotoxin binders on microarray, profiling panel, artefact control for SMM control protein annotation, biochemical, small-molecule microarray, Alexa647 label, 635/667 nm fluorescence (AID 1117). As to conditions: alpha-BTX-A647 binding fluorescence, higher = more signal.
Chain of Alpha-bungarotoxin (Bungarus multicinctus) (P60615 whole entry, looked up): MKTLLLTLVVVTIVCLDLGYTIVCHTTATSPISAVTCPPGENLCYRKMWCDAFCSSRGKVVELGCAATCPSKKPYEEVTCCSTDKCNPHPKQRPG

Each structure is given as a SMILES string. Calls of active or inactive are those of the source.

Chain of Follistatin-related protein 3 (Homo sapiens) (O95633 whole entry, looked up): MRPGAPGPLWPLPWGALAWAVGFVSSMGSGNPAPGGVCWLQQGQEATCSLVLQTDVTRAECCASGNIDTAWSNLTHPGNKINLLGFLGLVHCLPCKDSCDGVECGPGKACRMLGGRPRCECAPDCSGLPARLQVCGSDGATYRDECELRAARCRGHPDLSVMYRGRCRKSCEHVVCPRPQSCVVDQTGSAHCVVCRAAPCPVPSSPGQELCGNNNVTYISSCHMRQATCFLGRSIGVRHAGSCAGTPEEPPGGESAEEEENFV
Chain of Torsin-1A-interacting protein 1 (Homo sapiens) (Q5JTV8 whole entry, looked up): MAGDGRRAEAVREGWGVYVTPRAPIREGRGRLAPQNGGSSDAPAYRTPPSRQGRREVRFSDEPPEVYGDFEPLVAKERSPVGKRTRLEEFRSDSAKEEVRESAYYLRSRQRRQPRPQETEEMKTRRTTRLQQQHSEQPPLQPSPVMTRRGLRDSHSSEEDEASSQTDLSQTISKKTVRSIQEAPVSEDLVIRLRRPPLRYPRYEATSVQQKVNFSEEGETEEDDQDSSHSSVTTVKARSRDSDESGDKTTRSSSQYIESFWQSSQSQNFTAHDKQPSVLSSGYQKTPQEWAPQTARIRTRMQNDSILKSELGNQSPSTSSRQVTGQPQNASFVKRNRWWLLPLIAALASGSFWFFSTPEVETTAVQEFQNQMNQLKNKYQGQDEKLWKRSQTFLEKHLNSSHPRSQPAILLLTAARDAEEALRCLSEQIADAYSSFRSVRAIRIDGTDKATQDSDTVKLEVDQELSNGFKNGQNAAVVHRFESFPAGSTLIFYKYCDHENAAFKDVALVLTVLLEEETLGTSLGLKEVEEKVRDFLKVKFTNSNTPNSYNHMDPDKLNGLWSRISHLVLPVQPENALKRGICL

Regarding `CC(C)OC(=O)CC(=O)CC(O)c1ccc(C#N)cc1` (stereo not given), the composite z-score in assay [1] is -0.165; in assay [2], 0.715; in assay [3] it was 1.23; in assay [5] it was 0.169; in assay [6], 0.148; in [7], -0.361. Also, the composite z-score in assay [8] is 0.078; in assay [9] it was -0.997; in assay [10] it was 0.891; in assay [11] it was 0.443; in assay [13] it was -0.461; in [14], -1.49. In addition, the composite z-score in assay [15] was -1.46; in [16] it was -0.0405; in assay [17] it was -0.156; in assay [18], -0.397; in [19], 1.67; in assay [20] it was 1.75. Moreover, the z-score was -1.74 (inactive) in assay [4] and -0.259 in assay [12].

Take `CCCCCN1CC=CC23O[C@@H]4C=CCOC(=O)[C@@H]4[C@H]2C(=O)N(CCCO)[C@@H]3C1=O` (stereo not given in full): the composite z-score was 1.63 in assay [1]; -0.263 in assay [2]; 0.359 in assay [3]; -0.519 in [5]; 0.462 in [6]; -0.681 in assay [7]. Besides, the composite z-score in assay [8] is -0.264; in [9] it was -0.49; in [10] it was 0.908; in assay [11], 1.35; in assay [13], -0.642; in [14] it was -0.568. For the same compound, the composite z-score in [15] was 0.487; in [16], -0.204; in [17], -0.0709; in assay [18], 0.0707; in [19], 2.65; in assay [20], -0.339. The z-score is -1.76 (inactive) in assay [4] and -0.538 in assay [12].

As for `[N-]=[N+]=NCc1ccccc1C[C@@]1(C(=O)NCC(O)CO)N=C(c2ccc(OCCCO)cc2)O[C@@H]1c1ccccc1CN=[N+]=[N-]` (stereo not given in full), the composite z-score in assay [1] was 1.71; in assay [2], -0.0331; in assay [3], 0.884; in assay [5] it was 1.33; in assay [6] it was 0.712; in assay [7], -0.747. Also, the composite z-score in assay [8] is -0.203; in assay [9], -0.643; in assay [10], 0.688; in [11], 1.06; in assay [13] it was -0.88; in assay [14], 2.11. For the same compound, the composite z-score in assay [15] was determined as 0.876; in assay [16] it was 0.0219; in assay [17], 0.269; in assay [18], 2.29; in assay [19], 2.01; in assay [20], 1.5. The z-score in [4] was 0.135 (inactive); in assay [12], -1.73.

As to `O=c1cccc(CCc2ccccc2)o1`, the composite z-score is 0.931 in assay [1]; -0.232 in assay [2]; -0.44 in [3]; 0.228 in assay [5]; 0.599 in [6]; -0.834 in assay [7]. The composite z-score in [8] is 0.153; in [9] it was 0.193; in assay [10], 0.532; in assay [11], 0.744; in assay [13], 0.103; in assay [14] it was -0.408. In addition, the composite z-score is -0.262 in assay [15]; -0.118 in assay [16]; 0.0952 in assay [17]; -0.0827 in assay [18]; -0.684 in assay [19]; 1.04 in assay [20]. Besides, the z-score in assay [4] was 0.722 (inactive); in [12], 0.237.

In the case of `COCCOC(=O)N1C(=O)[C@@]2(c3ccccc31)[C@H](c1ccc(O)cc1)N1[C@H](c3ccccc3)[C@H](c3ccccc3)OC(=O)[C@H]1[C@@H]2C(=O)N1CCc2cc(OC)c(OC)cc2C1`, the composite z-score in assay [1] worked out at 1.25; in assay [2], 0.203; in assay [3], 0.404; in assay [5] it was 1.36; in assay [6] it was 0.92; in assay [7] it was 0.869. Further, the composite z-score in assay [8] was 1.03; in assay [9], 0.84; in assay [10], 0.451; in [11], 0.607; in assay [13], 1.01; in [14] it was 0.889. Moreover, the composite z-score in [15] was 0.579; in assay [16], -0.0819; in assay [17], -0.214; in assay [18], -0.533; in assay [19], 0.811; in [20], 0.789. Further, the results for the z-score in assay [4] and in [12] were -0.832 (inactive) and -1.47, respectively.

On to `COc1ccc(C#Cc2ccc3c(c2)[C@]2(C(=O)N3)[C@H](c3ccc(O)cc3)N3[C@H](c4ccccc4)[C@H](c4ccccc4)OC(=O)[C@H]3[C@@H]2C(=O)N2CCCCCCC2)cc1`, for which the composite z-score in assay [1] is 1.39; in assay [2], 2.69; in [3] it was 1.52; in assay [5], 1.22; in assay [6], 1.33; in assay [7], 1.18. The composite z-score turned out to be 1.61 in assay [8]; 1.61 in assay [9]; 1.78 in [10]; 1.33 in assay [11]; 1.07 in assay [13]; 2.7 in [14]. Further, the composite z-score worked out at 1.41 in assay [15]; 0.754 in assay [16]; 2.15 in assay [17]; 2.75 in assay [18]; 4.61 in [19]; 1.83 in assay [20]. Moreover, the z-score in [4] is -0.844 (inactive); in [12] it was -1.01.
